What was measured:
pT7_6His-AlfaTag-HOXD13 = pT7_6His-AlfaTag-HOXD13 (human, UniProt P35453 263-343); experiment: PADIT-seq; settings: dsDNA, one strand shown
pT7_6His-AlfaTag-ZIF268 = pT7_6His-AlfaTag-ZIF268 (human, UniProt P18146 335-423); experiment: PADIT-seq; settings: dsDNA, one strand shown

pT7_6His-AlfaTag-HOXD13, sequence (P35453 263-343): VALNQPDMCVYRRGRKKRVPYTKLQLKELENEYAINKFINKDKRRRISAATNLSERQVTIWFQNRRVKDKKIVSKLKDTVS

Row | Sequence | binding signal (pT7_6His-AlfaTag-HOXD13) [log2FC] | binding signal (pT7_6His-AlfaTag-ZIF268) [log2FC]
1 | CTCGAGGATATCAAGATCTGGCCTCGGCCCTGTAAAAGGAACCTCTAGCTAGCCGACTCACTATAGGGATAATCGCCCTGAGCAAAGACC | 2.46 ± 0.085 | 0.046 ± 0.0931
2 | CTCGAGGATATCAAGATCTGGCCTCGGCTCACTAAAAGGAACCTCTAGCTAGCCGACTCACTATAGGGATAATCGCCCTGAGCAAAGACC | 0.718 ± 0.11 | 0.00307 ± 0.107
3 | CTCGAGGATATCAAGATCTGGCCTCGGCGTTTTAGTCGGAACCTCTAGCTAGCCGACTCACTATAGGGATAATCGCCCTGAGCAAAGACC | -0.506 ± 0.12 | 
4 | CTCGAGGATATCAAGATCTGGCCTCGGCACGCTAAAAGGAACCTCTAGCTAGCCGACTCACTATAGGGATAATCGCCCTGAGCAAAGACC | -0.127 ± 0.102 | 0.0119 ± 0.0913
5 | CTCGAGGATATCAAGATCTGGCCTCGGCGTTTTACGGGGAACCTCTAGCTAGCCGACTCACTATAGGGATAATCGCCCTGAGCAAAGACC | 3.16 ± 0.0771 | 0.0617 ± 0.0868
6 | CTCGAGGATATCAAGATCTGGCCTCGGCATTTTAAGAGGAACCTCTAGCTAGCCGACTCACTATAGGGATAATCGCCCTGAGCAAAGACC | 2.98 ± 0.0964 | 0.0486 ± 0.104
7 | CTCGAGGATATCAAGATCTGGCCTCGGCATTTTATATGGAACCTCTAGCTAGCCGACTCACTATAGGGATAATCGCCCTGAGCAAAGACC | 3.31 ± 0.0819 | 0.238 ± 0.0895
8 | CTCGAGGATATCAAGATCTGGCCTCGGCTCTATAAAAGGAACCTCTAGCTAGCCGACTCACTATAGGGATAATCGCCCTGAGCAAAGACC | 2.9 ± 0.0831 | 0.0429 ± 0.0922
9 | CTCGAGGATATCAAGATCTGGCCTCGGCACCGTAAAAGGAACCTCTAGCTAGCCGACTCACTATAGGGATAATCGCCCTGAGCAAAGACC | 1.91 ± 0.0753 | 0.0818 ± 0.0804
10 | CTCGAGGATATCAAGATCTGGCCTCGGCGTGGTAAAAGGAACCTCTAGCTAGCCGACTCACTATAGGGATAATCGCCCTGAGCAAAGACC | 1.02 ± 0.077 | 
11 | CTCGAGGATATCAAGATCTGGCCTCGGCGCGTGGTAAGGAACCTCTAGCTAGCCGACTCACTATAGGGATAATCGCCCTGAGCAAAGACC | -0.999 ± 0.124 | 0.49 ± 0.0946
12 | CTCGAGGATATCAAGATCTGGCCTCGGCATTTGGGCGGGAACCTCTAGCTAGCCGACTCACTATAGGGATAATCGCCCTGAGCAAAGACC | -0.941 ± 0.11 | 0.125 ± 0.0899
13 | CTCGAGGATATCAAGATCTGGCCTCGGCTTTTTATCGGGAACCTCTAGCTAGCCGACTCACTATAGGGATAATCGCCCTGAGCAAAGACC | 1.91 ± 0.0856 | 0.00149 ± 0.091
14 | CTCGAGGATATCAAGATCTGGCCTCGGCAGTGTAAAAGGAACCTCTAGCTAGCCGACTCACTATAGGGATAATCGCCCTGAGCAAAGACC | 0.712 ± 0.08 | 0.045 ± 0.0778
15 | CTCGAGGATATCAAGATCTGGCCTCGGCCGCCCACTTGGAACCTCTAGCTAGCCGACTCACTATAGGGATAATCGCCCTGAGCAAAGACC | -0.908 ± 0.133 | 0.543 ± 0.104
16 | CTCGAGGATATCAAGATCTGGCCTCGGCTTATTAAAAGGAACCTCTAGCTAGCCGACTCACTATAGGGATAATCGCCCTGAGCAAAGACC | 3.06 ± 0.0807 | 0.0487 ± 0.0902
17 | CTCGAGGATATCAAGATCTGGCCTCGGCAAATTAAAAGGAACCTCTAGCTAGCCGACTCACTATAGGGATAATCGCCCTGAGCAAAGACC | 2.15 ± 0.08 | 0.0496 ± 0.0856
18 | CTCGAGGATATCAAGATCTGGCCTCGGCGCGTGGATAGGAACCTCTAGCTAGCCGACTCACTATAGGGATAATCGCCCTGAGCAAAGACC | -0.997 ± 0.122 | 0.0372 ± 0.0987
19 | CTCGAGGATATCAAGATCTGGCCTCGGCAAATGGGCGGGAACCTCTAGCTAGCCGACTCACTATAGGGATAATCGCCCTGAGCAAAGACC | -0.536 ± 0.104 | 0.157 ± 0.0868

Row | Sequence | binding signal (pT7_6His-AlfaTag-HOXD13) [log2FC] | binding signal (pT7_6His-AlfaTag-ZIF268) [log2FC]
20 | CTCGAGGATATCAAGATCTGGCCTCGGCGCGTGGACTGGAACCTCTAGCTAGCCGACTCACTATAGGGATAATCGCCCTGAGCAAAGACC | -0.334 ± 0.121 | 0.0272 ± 0.108
21 | CTCGAGGATATCAAGATCTGGCCTCGGCAGCGTAAAAGGAACCTCTAGCTAGCCGACTCACTATAGGGATAATCGCCCTGAGCAAAGACC | 0.403 ± 0.0993 | 0.0644 ± 0.094
22 | CTCGAGGATATCAAGATCTGGCCTCGGCGGGATAAAAGGAACCTCTAGCTAGCCGACTCACTATAGGGATAATCGCCCTGAGCAAAGACC | 0.241 ± 0.0798 | 0.0461 ± 0.0742
23 | CTCGAGGATATCAAGATCTGGCCTCGGCATCCTAAAAGGAACCTCTAGCTAGCCGACTCACTATAGGGATAATCGCCCTGAGCAAAGACC | 0.337 ± 0.103 | 0.0323 ± 0.0965
24 | CTCGAGGATATCAAGATCTGGCCTCGGCTACATAAAAGGAACCTCTAGCTAGCCGACTCACTATAGGGATAATCGCCCTGAGCAAAGACC | 2.05 ± 0.0966 | 0.0761 ± 0.103
25 | CTCGAGGATATCAAGATCTGGCCTCGGCCGCTGACGCGGAACCTCTAGCTAGCCGACTCACTATAGGGATAATCGCCCTGAGCAAAGACC | -0.995 ± 0.158 | 
26 | CTCGAGGATATCAAGATCTGGCCTCGGCGAATGGGCGGGAACCTCTAGCTAGCCGACTCACTATAGGGATAATCGCCCTGAGCAAAGACC | -0.762 ± 0.106 | 0.0552 ± 0.0878
27 | CTCGAGGATATCAAGATCTGGCCTCGGCCGCCCATGCGGAACCTCTAGCTAGCCGACTCACTATAGGGATAATCGCCCTGAGCAAAGACC | -0.953 ± 0.115 | 0.0314 ± 0.091
28 | CTCGAGGATATCAAGATCTGGCCTCGGCCTTTTAGGAGGAACCTCTAGCTAGCCGACTCACTATAGGGATAATCGCCCTGAGCAAAGACC | 1.3 ± 0.0799 | 0.0187 ± 0.0815
29 | CTCGAGGATATCAAGATCTGGCCTCGGCCATTGGGCGGGAACCTCTAGCTAGCCGACTCACTATAGGGATAATCGCCCTGAGCAAAGACC | -0.505 ± 0.104 | 0.139 ± 0.0899
30 | CTCGAGGATATCAAGATCTGGCCTCGGCATTTTAACTGGAACCTCTAGCTAGCCGACTCACTATAGGGATAATCGCCCTGAGCAAAGACC | 1.48 ± 0.0833 | 
31 | CTCGAGGATATCAAGATCTGGCCTCGGCGCGTGGACAGGAACCTCTAGCTAGCCGACTCACTATAGGGATAATCGCCCTGAGCAAAGACC | -1.05 ± 0.134 | 0.15 ± 0.106
32 | CTCGAGGATATCAAGATCTGGCCTCGGCCGCCCACTAGGAACCTCTAGCTAGCCGACTCACTATAGGGATAATCGCCCTGAGCAAAGACC | -0.944 ± 0.114 | 0.246 ± 0.0891
33 | CTCGAGGATATCAAGATCTGGCCTCGGCATATGGGCGGGAACCTCTAGCTAGCCGACTCACTATAGGGATAATCGCCCTGAGCAAAGACC | -0.745 ± 0.103 | 0.0376 ± 0.0849
34 | CTCGAGGATATCAAGATCTGGCCTCGGCAGTCTAAAAGGAACCTCTAGCTAGCCGACTCACTATAGGGATAATCGCCCTGAGCAAAGACC | -0.665 ± 0.0999 | 
35 | CTCGAGGATATCAAGATCTGGCCTCGGCCTTTTAGTGGGAACCTCTAGCTAGCCGACTCACTATAGGGATAATCGCCCTGAGCAAAGACC | 1.46 ± 0.0766 | 0.00894 ± 0.0794
36 | CTCGAGGATATCAAGATCTGGCCTCGGCGCGTGGTTAGGAACCTCTAGCTAGCCGACTCACTATAGGGATAATCGCCCTGAGCAAAGACC | -0.958 ± 0.117 | 0.357 ± 0.094
37 | CTCGAGGATATCAAGATCTGGCCTCGGCGCGTGGTATGGAACCTCTAGCTAGCCGACTCACTATAGGGATAATCGCCCTGAGCAAAGACC | -1.06 ± 0.113 | 0.45 ± 0.0837
38 | CTCGAGGATATCAAGATCTGGCCTCGGCGAGTGGGCGGGAACCTCTAGCTAGCCGACTCACTATAGGGATAATCGCCCTGAGCAAAGACC | -0.602 ± 0.0984 | 2.79 ± 0.0771
